High-throughput results (PubChem)
Only some compounds are listed: those with a hit (about 21% of all), similar ones and a draw of the others.
IL1B secr inh: qHTS for Inhibitors of Inflammasome Signaling: IL-1-beta AlphaLISA Primary Screen; activity change, % at 57.5 µM; AID 743279, 2014; THP-1 LPS/ATP IL-1B secretion, AlphaLISA, 16 h; stronger effect = lower value; 4.7% of 360,000 active; in the data active = activity change below about -50%; inconclusive = mostly about -30% to -49%
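Secreted IL-1B measured by AlphaLISA bead assay after 16 h compound exposure of THP-1 cells; compounds (final up to 57.5 uM) added 1 h before LPS (250 ng/mL) and ATP (1.25 mM) stimulation; lower signal means less secretion.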
RORg inh: qHTS for inhibitors of ROR gamma transcriptional activity; Drosophila S2 Gal4-RORgamma UAS-luciferase reporter, 20 h; Potency, µM (titrated, usually from 53.6 µM), without a hit: top-dose activity change, negative = inhibition, hits mostly inhibitors; 5.4% of 310,000 active; also: potency is read from the fitted curve at half-maximal effect; nearly all actives have a fitted effect of over 60% in size
Target sequence (P51450 whole entry, looked up, the tested form may be a part): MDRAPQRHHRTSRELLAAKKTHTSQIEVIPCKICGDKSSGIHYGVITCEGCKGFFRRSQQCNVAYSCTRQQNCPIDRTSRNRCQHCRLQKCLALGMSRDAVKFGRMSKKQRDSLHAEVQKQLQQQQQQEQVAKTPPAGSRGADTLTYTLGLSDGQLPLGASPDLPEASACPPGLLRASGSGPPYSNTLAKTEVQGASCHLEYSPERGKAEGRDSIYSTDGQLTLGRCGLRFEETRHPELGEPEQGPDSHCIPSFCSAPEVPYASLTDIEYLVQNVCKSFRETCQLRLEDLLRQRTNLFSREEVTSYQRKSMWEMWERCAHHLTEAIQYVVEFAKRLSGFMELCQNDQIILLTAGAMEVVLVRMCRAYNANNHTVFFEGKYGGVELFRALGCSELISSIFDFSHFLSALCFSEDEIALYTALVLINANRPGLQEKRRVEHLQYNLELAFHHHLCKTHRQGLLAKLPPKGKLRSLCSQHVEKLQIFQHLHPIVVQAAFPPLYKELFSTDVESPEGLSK
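Luciferase reporter read in Schneider cells carrying Gal4-RORγ (mouse) and UAS-Photinus luciferase; cells given compound 1 h before 700 uM copper sulfate induction, then incubated 20 h at ambient temperature.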
Gal4-VP16 FLuc: VP16 counterscreen qHTS for inhibitors of ROR gamma transcriptional activity; AID 2546, 2010; Drosophila S2 Gal4-VP16 UAS-luciferase, luminescence, 20 h; 3.5% of 310,000 active; Potency, µM (doses to about 53.6 µM), without a hit: at the top dose activity, negative = inhibition, actives largely listed as inhibitors;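 also: Gal4-VP16 expression switched on by copper sulfate through the metallothionein promoter; potency is read from the fitted curve at half-maximal effect; nearly all actives have a fitted effect of over 50% in size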
ELG1 DNA repair: qHTS screen for small molecules that inhibit ELG1-dependent DNA repair in human embryonic kidney (HEK293T) cells expressing luciferase-tagged ELG1 | Potency, µM (highest dose often 46.1 µM), for the others: top-dose activity change, negative = inhibition, hits mostly inhibitors | HEK293T ELG1-luciferase reporter, luminescence, 16 h; DNA damage induced by 5-fluorouridine | 2.3% of 330,000 active; also: potency is read from the fitted curve at half-maximal effect; nearly all actives have a fitted effect of over 55% in size
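Cells (2,000 per well) received 5-fluorouridine plus test compound or DMSO and were incubated 16 hr at 37 °C, 5% CO2. Luciferase activity was read by luminescence 30 min after ONE-Glo addition; signal suppression marked inhibition of damage-induced ELG1 function.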
TDP1 cell CPT: qHTS for Inhibitors of human tyrosyl-DNA phosphodiesterase 1 (TDP1): qHTS in cells in presence of CPT | chicken DT40 Tdp1-/-;hTDP1 cells + 20 nM CPT, ATP luminescence, 48 h | Potency, µM (titrated, usually from 46.2 µM), for inactives: at the top dose activity change, negative = growth inhibition, most hits filed as inhibitors | 12% of 420,000 active | AID 686979, 2013; also: potency is read from the fitted curve at half-maximal effect; nearly all actives have a fitted effect of over 55% in size
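Chicken DT40 Tdp1-/- cells stably complemented with human TDP1 were seeded at 400 cells/well in medium containing 20 nM camptothecin, exposed to pin-transferred compounds, and grown at 37 °C for at least 48 hr. Viability was read as ATP luminescence.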
DT40 TDP1 no CPT: qHTS for Inhibitors of human tyrosyl-DNA phosphodiesterase 1 (TDP1): qHTS in cells in absence of CPT; 15% of 420,000 active; DT40 Tdp1-/- hTDP1 cells, no CPT, ATP luminescence, 48 h; AID 686978, 2013; Potency, µM (series often up to 46.2 µM), inactives show at the highest dose activity change, negative = growth inhibition, most hits filed as inhibitors; also: potency is read from the fitted curve at half-maximal effect; nearly all actives have a fitted effect of over 55% in size
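Readout: luminescence from CellTiter-Glo after 30 min in the dark at RT. Cells: DT40 Tdp1-/- with stable hTDP1, 400/well. Exposure: compounds alone, ≥48 hr, 37 °C.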
* = called active by the depositor; [ ] = dose if it differs, or a comment. Unless noted, calls follow the shape of the dose curve; as a rule, active = well fitted curve in the direction sought with a large enough effect; inconclusive = small, poorly fitted or top-dose-only effect, or another doubt; inactive = no such curve, though single readings can be large; an effect the other way counts as inactive or inconclusive. % is scaled to controls: 0 for no effect and ±100 for the full control effect.

Screening COc1ccc(C(=O)NCC2Cc3cc(C)cc(-c4nc5ccccc5s4)c3O2)c(OC)c1OC (stereo not drawn) returned TDP1 cell CPT 9%[9.04 µM] and DT40 TDP1 no CPT -10%.
Screening CC(=O)C1(C)CCC2C3C=C(C)C4=CC(=O)CCC4(C)C3CCC21C (stereo not drawn) returned IL1B secr inh -73*, TDP1 cell CPT 18µM* and DT40 TDP1 no CPT 23µM*.
`CCOC(=O)CC1COCCN1C(=O)c1cc(COc2ccccc2SC)on1` (stereo not drawn) gave IL1B secr inh 20, TDP1 cell CPT -15% and DT40 TDP1 no CPT inconclusive.
Screening CCOC(=O)c1ccc(NC(=S)NCCc2ccccc2F)cc1 returned IL1B secr inh 72, RORg inh 3.5µM*, Gal4-VP16 FLuc inconclusive, ELG1 DNA repair -2%, TDP1 cell CPT inconclusive and DT40 TDP1 no CPT 23µM*.
`Cc1ccc(C)c(NC(=O)N2CCN(C(=O)c3nsc4ccccc34)CC2)c1` gave TDP1 cell CPT inconclusive and DT40 TDP1 no CPT 18µM*.
`CNC(=O)C(=O)NCC1OCCCN1S(=O)(=O)c1ccc(F)cc1C` (stereo not drawn) gave IL1B secr inh inactive, RORg inh 2%, Gal4-VP16 FLuc -2%, ELG1 DNA repair -6%, TDP1 cell CPT 2% and DT40 TDP1 no CPT -2%.
Screening CCC(CC)C(=O)Nc1nnc(SCC(=O)NC2CC2)s1 returned IL1B secr inh 6, RORg inh 11%, Gal4-VP16 FLuc -9%, ELG1 DNA repair 12%, TDP1 cell CPT 0% and DT40 TDP1 no CPT -11%.
For COc1ccc(-c2nc3cc(C)c(Br)c(C)n3c2CC2CCCCC2)cc1OC the results were IL1B secr inh 17, TDP1 cell CPT 2% and DT40 TDP1 no CPT inconclusive.
For CCN(CC)S(=O)(=O)c1ccc2oc(Nc3ccc(OC)cc3OC)nc2c1 the results were IL1B secr inh 25, RORg inh -4%, Gal4-VP16 FLuc 11%, ELG1 DNA repair -23%, TDP1 cell CPT inconclusive and DT40 TDP1 no CPT 18µM*.
`O=C(CCc1ccccc1Cl)Nc1cc(S(=O)(=O)N2CCOCC2)ccc1N1CCCC1` gave IL1B secr inh -13, TDP1 cell CPT 15µM* and DT40 TDP1 no CPT 18µM*.
C/C(=N\O)C(=O)C(CN1CCCCC1)CN1CCCCC1 was read as IL1B secr inh -30, RORg inh -6%, Gal4-VP16 FLuc 11%, ELG1 DNA repair 5%, TDP1 cell CPT 2.9µM* and DT40 TDP1 no CPT 2.6µM*.
For Cc1ccccc1-c1ccnc2[nH]n(-c3ccccc3)c(=O)c12 the results were IL1B secr inh 16, RORg inh 31%, Gal4-VP16 FLuc 3%, ELG1 DNA repair 5%, TDP1 cell CPT inconclusive and DT40 TDP1 no CPT 2%.
O=C(Nc1cccc(Cl)c1)Nc1ccccc1OCc1cc(=O)n2ccccc2n1 was read as TDP1 cell CPT 0% and DT40 TDP1 no CPT -22%.
O=C(Nc1ccc(CN2CCCCC2)cc1)Nc1ccccc1Cl was read as IL1B secr inh inconclusive, RORg inh -10%, Gal4-VP16 FLuc 5%, ELG1 DNA repair inconclusive, TDP1 cell CPT inconclusive and DT40 TDP1 no CPT inconclusive.
`O=C(NC(=O)c1ccccc1)Nc1ccc(-c2cc(C(F)(F)F)nn2-c2ccccc2)cc1` gave TDP1 cell CPT -27% and DT40 TDP1 no CPT -8%.
For COc1cccc(N2CCN(C(=O)CN(C)S(=O)(=O)c3ccc4c(c3)CCC(=O)N4)CC2)c1 the results were IL1B secr inh 7, RORg inh -40%, Gal4-VP16 FLuc 2%, ELG1 DNA repair inconclusive, TDP1 cell CPT 29µM* and DT40 TDP1 no CPT 18µM*.
`CC(=O)Nc1ccc(Oc2ccc(S(=O)(=O)N3CCCC3)cn2)cc1` gave IL1B secr inh -11, ELG1 DNA repair 2%, TDP1 cell CPT 0% and DT40 TDP1 no CPT -26%.
`CCc1ccc(NC(=O)CSc2nnc(-c3ccccc3)n2C)cc1` gave TDP1 cell CPT 16µM* and DT40 TDP1 no CPT -2%.
COc1ccc(N2CCN(C(=O)COC(=O)c3ccc(C)o3)CC2)cc1 was read as IL1B secr inh 10, ELG1 DNA repair 4%, TDP1 cell CPT inconclusive and DT40 TDP1 no CPT inconclusive.
Screening CCCNC(=O)c1ccc(CN2CCc3ccccc3C2)cc1 returned IL1B secr inh 2, RORg inh 7%, Gal4-VP16 FLuc -6%, ELG1 DNA repair -13%, TDP1 cell CPT -10% and DT40 TDP1 no CPT -24%.
`Cc1ccc2cc(C#N)c(SCc3nnc(-c4ccccc4[N+](=O)[O-])o3)nc2c1` gave IL1B secr inh -8, RORg inh -4%, Gal4-VP16 FLuc 3%, ELG1 DNA repair -15%, TDP1 cell CPT inconclusive and DT40 TDP1 no CPT 21µM*.
Screening COCCNC(=O)/C(C#N)=C/C=C/c1ccccc1 returned IL1B secr inh -93*, RORg inh 1%, Gal4-VP16 FLuc 0%, ELG1 DNA repair -12%, TDP1 cell CPT -25% and DT40 TDP1 no CPT inconclusive.
Screening C=CCn1c(SCC(N)=O)nc2ccccc2c1=O returned TDP1 cell CPT -11% and DT40 TDP1 no CPT -27%.
Screening CCN(c1cccc(C)c1)S(=O)(=O)c1ccc2c(c1)CCCN2C(C)=O returned IL1B secr inh -19, RORg inh -5%, Gal4-VP16 FLuc 15%, ELG1 DNA repair -5%, TDP1 cell CPT -28% and DT40 TDP1 no CPT inconclusive.
CN(Cc1ccccc1)C(=O)CCSc1nc(-c2ccc3c(c2)OCO3)cc(C(F)(F)F)n1 was read as IL1B secr inh 8, RORg inh 20%, Gal4-VP16 FLuc 7%, ELG1 DNA repair 16µM*, TDP1 cell CPT inconclusive and DT40 TDP1 no CPT 18µM*.
CCOc1ccc2[nH]c3c(N4CCC5(CC4)OCCO5)ncnc3c2c1 was read as IL1B secr inh inconclusive, RORg inh -2%, Gal4-VP16 FLuc 5%, ELG1 DNA repair inconclusive, TDP1 cell CPT 23µM* and DT40 TDP1 no CPT 23µM*.
Screening COC(=O)[C@@H]1C2CC3c4[nH]c5cc(OC)ccc5c4CCN3CC2C[C@H](OC(=O)c2cc(OC)c(OC)c(OC)c2)C1OC (stereo partly drawn) returned RORg inh 19%, Gal4-VP16 FLuc 2%, TDP1 cell CPT 23µM* and DT40 TDP1 no CPT inconclusive.
